The values that follow come from PubChem BioAssay AID624255 (Broad Institute, 2012).

In all, about 77,000 compounds went through this assay and about 4,600 (6%) were called active. About 1% were inconclusive and are not listed. The sample as a whole holds a higher share of actives than the screen did. Unmarked numbers belong to inactive results.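 The calls were made as follows: active = mean inhibition above about 93%, with at least 55% of replicates each passing it (limit read from the data, passing the limit was not always enough); inconclusive = only one of those two conditions holds; inactive = neither condition holds.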

This experiment can be described thus: growth inhibition of T. cruzi in host fibroblasts – cell-based, beta-gal Tulahuen parasites, NIH3T3 host, luminescence, primary screen (AID 624255). The conditions noted are these: T. cruzi beta-gal in NIH3T3, GalScreen luminescence, 90 h; at 8.34 µM; hits give high values.
In the case of `CN1C(=O)c2cc(NS(=O)(=O)c3ccc(F)cc3)ccc2OC[C@@H]2O[C@@H](CC(=O)O)CC[C@H]21`, the inhibition was 20.4%. Take `CCCC#Cc1ccc2c(c1)O[C@@H](CN(C)C(=O)CC)[C@@H](C)CN([C@H](C)CO)S2(=O)=O`: the inhibition is 67%. As to `CO[C@H]1CN(C)C(=O)c2ccc(NC(=O)C3CC3)cc2OC[C@@H](C)N(C(=O)CN2CCOCC2)C[C@H]1C`, the inhibition is -43.7%. Take `C[C@@H]1CCCCO[C@@H](CN(C)S(=O)(=O)c2ccc(F)cc2)[C@@H](C)CN([C@@H](C)CO)C(=O)c2cc(NS(=O)(=O)c3cccs3)ccc2O1`: the inhibition is 10.6%. For the compound `COc1cccc(S(=O)(=O)Nc2ccc3c(c2)[C@@H]2C[C@@H](CC(=O)NCc4ccc(Cl)cc4)O[C@H](CO)[C@@H]2O3)c1`, the inhibition was 32.2%. In the case of `C[C@@H]1CCCCO[C@H](CN(C)C(=O)CCCN(C)C)[C@H](C)CN([C@H](C)CO)C(=O)c2cc(NC(=O)CCC(F)(F)F)ccc2O1` it was 16.6%. For the compound `C/C=C/c1ccc([C@@H]2[C@@H](CO)N(C(C)=O)[C@H]2CN(C)C(=O)CN(C)C)cc1`, the inhibition was -6.45%.

Consider `COc1ccc(CN(C)C[C@H]2OCCCC[C@@H](C)Oc3ccc(NS(C)(=O)=O)cc3C(=O)N([C@@H](C)CO)C[C@H]2C)cc1`, for which the inhibition was 89.5%.

With `C[C@@H]1CN([C@H](C)CO)S(=O)(=O)c2ccc(C3=CCCC3)cc2O[C@H]1CN(C)Cc1ccccc1F`, the inhibition is 118% (active).

As for `CC(C)NC(=O)N(C)C[C@@H]1OCCCC[C@@H](C)Oc2ccc(NC(=O)c3ccccc3)cc2C(=O)N([C@@H](C)CO)C[C@H]1C`, the inhibition is 30.5%. In the case of `COc1ccc(S(=O)(=O)N(C)C[C@@H]2OCCCC[C@@H](C)Oc3ccc(NS(=O)(=O)c4ccccc4)cc3C(=O)N([C@@H](C)CO)C[C@H]2C)cc1` it was 71.3%. For the compound `C[C@@H]1CN([C@@H](C)CO)S(=O)(=O)c2ccc(C#CCC3CCCC3)cc2O[C@H]1CN(C)C(=O)CC1CC1`, the inhibition is 116% (active). With `O=C(c1cccnc1)N1CC[C@H]2[C@H](CO)Nc3ccc(-c4ccc(F)cc4)cc3[C@H]21` the figure was 74.7%; with `C[C@H](CO)N1C[C@H](C)[C@H](CN(C)C(=O)NC2CCCCC2)Oc2ccc(NC(=O)CCCN(C)C)cc2CC1=O`, 25.8%; with `C[C@@H]1CN([C@H](C)CO)C(=O)c2cc(NC(=O)Nc3ccccc3)ccc2O[C@@H]1CN(C)Cc1ccc(Cl)c(Cl)c1`, -114%. `O=C(Cc1ccccn1)NCC[C@H]1CC[C@H](NC(=O)Nc2ccc(F)cc2)[C@@H](CO)O1`: the inhibition is 10.8%. With `Cc1ccc(S(=O)(=O)Nc2ccc3c(c2)C(=O)N([C@H](C)CO)C[C@@H](C)[C@H](CN(C)Cc2ccccc2)OCCCC[C@H](C)O3)cc1` the figure was 85.7%.

For `C[C@@H]1CCCCO[C@@H](CN(C)Cc2ccc(C(=O)O)cc2)[C@H](C)CN([C@@H](C)CO)C(=O)c2cc(NC(=O)C3CCCCC3)ccc2O1`, the inhibition is -8.6%. In the case of `C[C@@H]1CN([C@@H](C)CO)S(=O)(=O)c2ccc(C#CCN(C)C)cc2O[C@@H]1CN(C)C(=O)CC1CC1` it was 27.9%; in that of `C[C@H]1CN([C@@H](C)CO)S(=O)(=O)c2ccc(C#CC3CCCC3)cc2O[C@H]1CN(C)C(=O)Cc1ccncc1`, 118% (active). On to `CCNC(=O)Nc1ccc2c(c1)C(=O)N(C)[C@@H]1CC[C@H](CC(=O)NC3CCCCC3)O[C@H]1CO2`, for which the inhibition is 36%. For `C[C@@H]1CCCCO[C@@H](CN(C)Cc2ccc(C(F)(F)F)cc2)[C@@H](C)CN([C@H](C)CO)C(=O)c2cc(NC(=O)Nc3ccccc3)ccc2O1`, the inhibition is 110% (active). Regarding `CCc1cnc(N2[C@H](C#N)[C@H](c3ccc(C4=CCCC4)cc3)[C@@H]2CO)s1`, the inhibition is 101% (active). With `C[C@H](CO)N1C[C@H](C)[C@H](CN(C)C(=O)Nc2ccc3c(c2)OCO3)Oc2ncc(C#Cc3cccc(F)c3)cc2C1=O` the figure was 100% (active); with `COc1cccc(S(=O)(=O)N[C@H]2CC[C@@H](CCN)O[C@H]2CO)c1`, 59%. With `CO[C@H]1CN(C)C(=O)c2cc(NC(=O)Nc3c(C)noc3C)ccc2OC[C@@H](C)N(CCC(F)(F)F)C[C@H]1C` the figure was 6.32%.

In the case of `Cc1ccc(S(=O)(=O)Nc2ccc3c(c2)C(=O)N(C)[C@@H]2CC[C@@H](CC(=O)O)O[C@H]2CO3)cc1`, the inhibition is 33.9%. As to `Cc1ccc(S(=O)(=O)N(C)C[C@H]2OCc3ccccc3-c3ccccc3C(=O)N([C@@H](C)CO)C[C@@H]2C)cc1`, the inhibition is 81.8%. In the case of `C/C=C/c1ccc2c(c1)O[C@H](CN(C)Cc1ccccc1)[C@H](C)CN([C@@H](C)CO)S2(=O)=O` it was 62.6%; in that of `COc1ccccc1C#Cc1ccc([C@@H]2[C@@H](CO)N(C(=O)C3CC3)[C@H]2C#N)cc1`, 88.6%; in that of `COc1ccc(C#Cc2cnc3c(c2)C(=O)N([C@@H](C)CO)C[C@H](C)[C@@H](CN(C)C(C)=O)O3)cc1`, 110% (active). With `C[C@@H]1CN([C@@H](C)CO)C(=O)c2cc(NS(=O)(=O)c3cn(C)cn3)ccc2O[C@@H](C)CCCCO[C@H]1CN(C)S(=O)(=O)c1cn(C)cn1` the figure was -14.8%; with `COC(=O)C[C@@H]1CC[C@H]2[C@H](COc3ccc(NC(=O)c4cccs4)cc3C(=O)N2C)O1`, 2.22%; with `C[C@@H](NC(=O)C[C@@H]1CC[C@H]2[C@@H](COC[C@@H](O)CN2C(=O)Nc2cccc(F)c2)O1)c1ccccc1`, 33.4%. In the case of `O=C(C[C@H]1C[C@H]2c3cc(NC(=O)C4CCOCC4)ccc3O[C@H]2[C@@H](CO)O1)NCC1CC1` it was -5.99%. Take `C[C@H](CO)N1C[C@H](C)[C@@H](CN(C)S(=O)(=O)c2cccc(F)c2)OCc2ccccc2-c2c(n(C)c3ccccc23)C1=O`: the inhibition was 98% (active).

Regarding `O=C(C[C@@H]1CC[C@@H](NC(=O)CC2CC2)[C@H](CO)O1)NCc1ccc(-c2ccccc2)cc1`, the inhibition was 36.4%. With `COc1ccc(NC(=O)N(C)C[C@@H]2OCCCC[C@@H](C)Oc3ccc(NC(=O)C4CCCCC4)cc3C(=O)N([C@@H](C)CO)C[C@@H]2C)cc1` the figure was 36.5%. As for `CC(=O)N(C)C[C@@H]1[C@@H](c2ccc(-c3ccccc3F)cc2)[C@@H](CO)N1C(C)=O`, the inhibition was 113% (active). With `CN(C)C(=O)c1ccc(-c2ccc([C@@H]3[C@H](CO)N4CCCCN(S(C)(=O)=O)C[C@@H]34)cc2)cc1` the figure was 103% (active).
